This passage reports growth results from PubChem BioAssay (NCI).

The panel holds about 83,000 compounds, 20% with a hit somewhere; the sample as a whole holds those more often.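 The endpoint reported here, percent growth, reads 100 for growth as untreated, 0 for no net growth and -100 for all cells dead.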 Unmarked numbers belong to inactive results. Calls of active or inactive are those of the source. The calls were made as follows: active = growth percent below 10; inactive = the rest.

The test system of the experiment is MDA-MB-468 breast. The experiment in a line: NCI-60 one-dose screen, 48 h (100 = growth as untreated, 0 = no growth, -100 = all killed). Particulars: 10 µM unless noted.
Turning to `C=C(C(=O)c1ccccc1)C(NC(C)(C)C)c1ccccc1` (stereo not given), the growth was -37.3% (active).

Take `COc1ccc2c3c([nH]c2c1)C(=O)c1nc(C)ccc1C3=O`: the growth is 14.8%. Take `OCC(O)C(O)C(O)C(/C=N/Nc1ccccc1)=N/Nc1ccccc1` (stereo not given): the growth was 68%.

Regarding `COc1cc(NCCCCCN=C(N)NC(N)=NC(C)C)c2ncccc2c1`, the growth was -63.5% (active). Regarding `COc1ccc(-c2c(-c3cc4c(c(OC)c3OC)OCO4)noc2N)cc1`, the growth is -6.43% (active). With `NC(=O)c1cc(I)ccc1NC(=O)COc1ccc(Cl)cc1Cl`, the growth is 71.7%. For `O=C1C=CC(n2cc(F)c(=O)[nH]c2=O)O1` (stereo not given), the growth was 85.3%. Consider `CN(c1cc2ncc(=O)[nH]c2cc1NC(N)=NCc1ccc(Cl)cc1)C1CCCCC1`, for which the growth is -80.8% (active). On to `Cc1cc2ncc(-c3cc4ccccc4c(N4CCN(C)CC4)n3)nc2cc1C`, for which the growth is -76.6% (active). With `Cc1nc(N/N=C/c2cn(-c3ccccc3)nc2-c2cc3ccccc3oc2=O)sc1N=Nc1ccccc1`, the growth was 89.7%. `NC(C(=O)O)C(O)c1ccco1` (stereo not given): the growth was 102%. For `CCCCn1c(Cc2ccc(Cl)cc2)nc2cc(OC)c(OC)cc2c1=O` the value was 58.6%; for `COc1cc(Cl)cc(-c2nn(-c3cccc(NC(=O)Nc4cccc(C(F)(F)F)c4)c3)cc2-c2ccncc2)c1`, 6.89% (active). `COc1ccc(-c2nn(-c3cccc(Cl)c3)cc2-c2c(C#N)c(=O)n3[nH]c(-c4ccc(C)cc4)nc3c2C#N)cc1`: the growth was -1.87% (active).

For `O=S(=O)(NCCNc1nccc(-c2c(-c3ccccc3)nc3sccn23)n1)c1ccc(O)cc1`, the growth was 19.9%.

As for `Clc1ccc2c(NCCCN3CCN(c4nc(N5CCOCC5)nc5ccccc45)CC3)ccnc2c1`, the growth was -74.3% (active). Take `N#C/C(=C\c1ccc2c(c1)OCO2)n1nnc2ccccc21`: the growth is -1.9% (active).

As for `Cc1ccccc1C1=N[C@@H](Cc2ccccc2)C(=O)c2c(nc3ccccn23)N1`, the growth was 104%. Turning to `O=C1C(Cl)=C(Nc2ccc(O)cc2)C(=O)N1Cc1ccc(Cl)cc1`, the growth was 5.88% (active). With `CCc1ccc(CNCC(O)c2ccccc2)cc1` (stereo not given), the growth was -1.1% (active).

`NS(=O)(=O)c1ccc(CCn2c(-c3ccc(C(=O)O)cc3)nc(-c3ccccc3)c2-c2ccccc2)cc1`: the growth was 112%. Consider `COc1ccc(C(=O)CSc2nnc(-c3cc(-c4ccccc4)nc4ccccc34)o2)cc1`, for which the growth was 104%.

For `CC(C)(C)c1cc(C(=O)Nc2cc3ccccc3cc2C(=O)NCCN)cc(C(C)(C)C)c1`, the growth was -87.6% (active). As for `Cc1ccc(S(=O)(=O)Nc2ccc(-c3cc(-c4cccc(F)c4)c(C#N)c(=O)[nH]3)cc2)cc1`, the figure is 67.9%. Turning to `COc1ccc(C2C(C#N)=C(/N=C/c3ccc(Cl)cc3)Oc3c2sc2c(C)cccc32)cc1` (stereo not given), the growth is 21.4%. For `CC(=O)N1N=C(c2ccc(Nc3nc(Nc4ccc(F)cc4)nc(Nc4ccc(Cl)cc4)n3)cc2)CC1c1ccc(Cl)cc1` (stereo not given), the growth is 104%.

`COc1ccc(C2=Nn3c(nnc3-n3nc(C)cc3C)SC2)cc1`: the growth is 22.2%.

Consider `Cc1cccc(N2CCN(CC(O)COc3ccc(Cl)cc3)CC2)c1` (stereo not given), for which the growth is 107%. Consider `C[C@@]1(CCC#N)[C@H]2CC[C@@H]3[C@H]4[C@H](C(=O)/C=C/c5cccnc5)CC[C@]4(C#N)CC[C@@]3(C)[C@]2(C)CC[C@H]1C(=O)/C=C/c1cccnc1`, for which the growth was 57.9%.

As for `COc1ccc(-n2c(C)cc(-c3ccccc3)c2C)cc1`, the growth was -6.9% (active). Consider `C#CCOc1cccc(-c2ncnc3cc(NC(=O)C=C)ccc23)c1`, for which the growth was -8.85% (active). Turning to `CC(=O)n1c(-c2ccc(Cl)cc2)nc2c(c1=O)C(c1ccc(Cl)cc1)c1sc3c(Cl)cccc3c1O2` (stereo not given), the growth was 5.06% (active). Take `COC(=O)[C@@H](Cc1c[nH]c2ccccc12)NC(=O)CCCCOc1cc(O)c2c(=O)cc(-c3ccccc3)oc2c1`: the growth was 71.3%. As for `C#COc1cccc(Nc2c(C#N)cnc3ncc(NC(=O)CCl)cc23)c1`, the figure is 3.39% [6.25 µM] (active). Consider `O=C(CCl)Oc1ccc([N+](=O)[O-])cc1`, for which the growth is 112%.

On to `Cc1nc(Nc2cccnc2)sc1C(=O)/C=C/c1ccc(F)cc1`, for which the growth was 26.7%. For `CN1CCN(C(=O)[C@@]2(C)CC[C@]3(C)CC[C@]4(C)C(=CC[C@@H]5[C@@]6(C)C/C(=C/c7ccncc7)C(=O)C(C)(C)[C@@H]6CC[C@]54C)[C@@H]3C2)CC1` the value was 37.5%; for `O=[N+]([O-])c1cccc(CN(Cc2cccc([N+](=O)[O-])c2O)c2ccccc2)c1O`, 108%; for `COc1ccc(/C=N/NC2=NC3C(S2)N(C)C(=O)N3C)cc1` (stereo not given), -8.86% (active). Consider `CCNc1nc(-c2ccc(F)cc2)c(C#N)c(=O)n1C`, for which the growth is 45%.
